Among the data in PubChem BioAssay (NCATS) are Potency, outcome and max response values, retold here.

The target in assay [1] is Arylsulfatase A (Homo sapiens) (UniProt P15289). The assay is described as follows: qHTS screen for enhancers of Arylsulfatase A (ASA1): LOPAC Validation Assay (AID 720538). Further: potency means the concentration at half of the fitted maximal effect. A digest of the protocol:
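SV40-transformed fibroblasts from an MLD patient (ASA-I179S) were treated with compound for 48 h at 37 C. They were then lysed with 0.5 mM pNCS substrate (final) for 14 h at room temperature and stopped with NaOH; signal read by fluorescence (Ex 525/Em 598 nm), with increase denoting enhanced activity.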
In general terms: Quantitative high-throughput screening tests each substance at several concentrations.

The nature of assay [2]: qHTS for compounds that reverse cellular toxicity of Amyloid beta (A-beta) peptide in yeast: LOPAC Validation Assay (AID 720559).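 Further: plate controls were DMSO for no effect and equimolar ferric chloride plus clioquinol rescue for full effect.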 In a few lines:
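Yeast expressing toxic A-beta grown with pinned compounds at 30 C for 48 hr. Growth measured as absorbance at 600 nm; data normalized to DMSO and to an equimolar FeCl3/clioquinol mixture as positive control.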

A short description of assay [3]: qHTS for Activators of Parkin Expression: LOPAC Validation Assay (NLuc Reporter) (AID 720572;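 further: 0% = DMSO and 100% = positive control compound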). A digest of the protocol:
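Neuronal cells with a Parkin promoter-driven FLuc/NLuc coincidence reporter were treated 24 h at 37 C in 7-point dose response (LOPAC). NLuc luminescence read after FLuc; signals normalized to DMSO and positive control (100%).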

The nature of assay [4]: qHTS for Activators of Parkin Expression: LOPAC Validation Assay (FLuc Reporter) (AID 720573; further: potency means the concentration at half of the fitted maximal effect). A digest of the protocol:
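Neuronal cell line stably expressing FLuc/NLuc coincidence reporter under the Parkin promoter, 1,500 cells/well, dosed 24 h after seeding in 7-point series for 24 h at 37 C. FLuc luminescence read; normalized to DMSO and positive control (100%).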

Assay [5] deals with T1, Hexokinase-4 (Homo sapiens) + Glucokinase regulatory protein (Homo sapiens) (UniProt P35557+Q14397). The experiment in a line: qHTS assay for inhibitors of recombinant human GCK-GKRP interaction: ADP-Glo assay (AID 743206).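 Further: plate controls were DMSO plus enzyme for no effect and no enzyme for full effect.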 A digest of the protocol: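 GST-GCK and FLAG-GKRP (15 nM each in the dispensed mix, with 2 uM S6P) react with 0.4 mM ATP and 5 mM glucose (final) in Hepes pH 7.6 for 60 min at room temperature. ADP is measured by ADP-Glo luminescence.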
T1 sequence (P35557 whole entry, looked up): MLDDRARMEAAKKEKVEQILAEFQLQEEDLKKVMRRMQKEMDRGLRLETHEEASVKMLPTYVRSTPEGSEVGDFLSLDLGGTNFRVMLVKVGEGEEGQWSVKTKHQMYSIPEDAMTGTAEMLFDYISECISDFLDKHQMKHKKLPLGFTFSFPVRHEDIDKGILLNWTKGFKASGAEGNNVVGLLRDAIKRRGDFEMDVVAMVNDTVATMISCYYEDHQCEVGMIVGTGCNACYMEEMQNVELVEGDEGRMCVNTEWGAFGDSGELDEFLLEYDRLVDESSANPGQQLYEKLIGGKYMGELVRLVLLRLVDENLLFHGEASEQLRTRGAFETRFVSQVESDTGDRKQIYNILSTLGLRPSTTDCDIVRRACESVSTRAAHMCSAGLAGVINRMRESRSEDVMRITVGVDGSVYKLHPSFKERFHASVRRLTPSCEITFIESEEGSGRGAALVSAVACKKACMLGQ
T1 sequence (Q14397 whole entry, looked up): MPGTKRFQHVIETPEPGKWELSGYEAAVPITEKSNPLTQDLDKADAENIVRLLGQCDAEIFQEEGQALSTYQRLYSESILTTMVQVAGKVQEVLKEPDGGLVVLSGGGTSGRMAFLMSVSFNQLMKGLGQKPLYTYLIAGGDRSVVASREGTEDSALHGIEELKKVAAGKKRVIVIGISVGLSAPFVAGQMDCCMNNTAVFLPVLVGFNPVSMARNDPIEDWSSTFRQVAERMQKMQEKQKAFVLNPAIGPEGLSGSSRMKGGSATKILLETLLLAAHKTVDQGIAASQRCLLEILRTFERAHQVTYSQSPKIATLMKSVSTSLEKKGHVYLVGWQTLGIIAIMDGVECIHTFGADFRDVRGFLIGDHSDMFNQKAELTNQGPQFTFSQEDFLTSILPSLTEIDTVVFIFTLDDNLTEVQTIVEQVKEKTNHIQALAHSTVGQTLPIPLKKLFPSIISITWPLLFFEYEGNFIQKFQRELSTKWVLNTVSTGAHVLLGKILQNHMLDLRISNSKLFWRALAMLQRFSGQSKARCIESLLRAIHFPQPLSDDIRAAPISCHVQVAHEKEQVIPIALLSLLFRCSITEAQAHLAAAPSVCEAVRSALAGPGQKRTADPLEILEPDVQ

Assay [6] concerns the target T1, Hexokinase-4 (Homo sapiens) + Glucokinase regulatory protein (Homo sapiens). The experiment in a line: qHTS assay for inhibitors of recombinant human GCK-GKRP interaction: HTRF assay (AID 743207).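 Further: 0% = DMSO with GCK present and -100% = DMSO wells lacking GCK.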 In a few lines: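 HTRF binding of 5 nM GST-GCK and 5 nM FLAG-GKRP with 2 uM S6P in pH 7.1 Hepes buffer (MgCl2, KCl, DTT, Tween 20, BSA). Anti-FLAG XL665 and anti-GST donor added, 60 min at room temperature; 665/615 nm read, normalized to with- and without-GCK controls.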

Assay [7] is described as follows: qHTS for small molecule inhibitors of Yes1 kinase: Counter Assay (AID 686950).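 Further: no kinase present so only ADP-Glo detection of a fixed ADP amount is tested; luminescence from ADP-Glo reporting ADP in a fixed ATP and ADP mixture; series mostly up to about 77 µM; 0% = DMSO wells with ATP plus ADP and -100% = ATP-only wells without ADP.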 In a few lines:
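Enzyme-free detection counter-screen: compounds preincubated 20 min in buffer, then 0.08 mM ATP plus 0.02 mM ADP added for 60 min at room temperature; ADP-Glo luminescence. Buffer 50 mM Tris pH 7.5, 10 mM MgCl2, 150 mM NaCl; normalized to ATP+ADP and ATP-only controls.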

Assay [8] can be described thus: qHTS assay for small molecule agonists of the antioxidant response element (ARE) signaling pathway measured by Nrf2-dependant transcriptional activity (AID 720636; active means well fitted curve in the direction sought with a large enough effect in the repeat runs; an effect the other way counts as inactive or inconclusive;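 further: HepG2 cells with an ARE-driven luciferase reporter; % of control where 0% means no effect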). In a few lines: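 HepG2 ARE-luc reporter line, 1% dialyzed FBS; 6 hr attachment at 37 C, compound pinned in, 16 hr at 37 C/5% CO2; ONE-Glo, 30 min RT, luminescence read.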
Assay [9] is described as follows: qHTS assay for small molecule antagonists of the retinoid-related orphan receptor gamma (ROR-gamma) signaling pathway - cell viability counter screen (AID 720652; active means well fitted curve in the direction sought with a large enough effect in the repeat runs; an effect the other way counts as inactive or inconclusive;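 further: CHO reporter cells with doxycycline-induced ROR-gamma expression; series mostly up to about 92 µM; compound exposure lasted 16 hr before ATP read; on the % scale 0 is the no-effect control and ±100 the full control effect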). A digest of the protocol: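 CHO cells carrying TET-inducible ROR and RORE-luciferase reporter, plated 5 hr, then dosed with compound plus doxycycline. After 16 hr at 37 C, viability read as intracellular ATP by CellTiter-Glo luminescence.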

The nature of assay [10]: qHTS assay for small molecule agonists of the antioxidant response element (ARE) signaling pathway measured by Nrf2-dependant transcriptional activity - cell viability counter screen (AID 720653; active means well fitted curve in the direction sought with a large enough effect in the repeat runs; an effect the other way counts as inactive or inconclusive; further: on the % scale 0 is the no-effect control and ±100 the full control effect). The note with it: ARE-bla HepG2 viability, CellTiter-Glo ATP luminescence, 16 h; max response: hits give low values. In a few lines:
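ARE-bla HepG2 cells treated with compounds for 16 h at 37C; this counter screen measures viability as intracellular ATP by CellTiter-Glo luminescence after 30 min at room temperature.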

Each structure is given as a SMILES string. Where “and” joins values, the source holds several entries; their conditions need not be identical. Equal values may be shown once. A number with no mark means an inactive call. Records with an inconclusive call do not appear. Calls of active or inactive are those of the source. Unless noted, the call rests on the fitted dose curve; in most records, active means well fitted curve in the direction sought with a large enough effect; inconclusive means small, poorly fitted or top-dose-only effect, or another doubt; inactive means no such curve, though single readings can be large; an effect the other way counts as inactive or inconclusive.

Chain of Arylsulfatase A (Homo sapiens) (P15289 whole entry, looked up): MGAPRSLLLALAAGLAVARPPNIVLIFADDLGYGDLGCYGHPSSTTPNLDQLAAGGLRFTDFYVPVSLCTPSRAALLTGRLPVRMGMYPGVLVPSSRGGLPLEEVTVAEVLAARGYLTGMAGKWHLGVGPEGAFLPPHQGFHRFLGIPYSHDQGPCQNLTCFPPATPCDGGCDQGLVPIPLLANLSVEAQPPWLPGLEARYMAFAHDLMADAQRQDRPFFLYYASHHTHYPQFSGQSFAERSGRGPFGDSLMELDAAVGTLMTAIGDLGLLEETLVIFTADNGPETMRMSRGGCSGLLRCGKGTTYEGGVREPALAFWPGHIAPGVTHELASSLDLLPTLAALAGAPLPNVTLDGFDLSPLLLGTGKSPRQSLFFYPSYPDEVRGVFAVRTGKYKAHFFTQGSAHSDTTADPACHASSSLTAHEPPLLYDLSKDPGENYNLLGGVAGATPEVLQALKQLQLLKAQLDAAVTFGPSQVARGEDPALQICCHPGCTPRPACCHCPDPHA

Turning to `COc1ccccc1N1CCN(CCN(C(=O)C2CCCCC2)c2ccccn2)CC1`, the Potency entry in [1] and in assay [4] was “inactive” in each case. For the same molecule, the molecule was classed as inactive in assay [2], in assay [3], in assay [5] and in [6].
`Nc1cccc2c1CN(C1CCC(=O)NC1=O)C2=O` (stereo not drawn): the molecule was called inactive in assay [7].
As for `Nc1nc(N)c(N=O)c(OCC2CCCCC2)n1`, the Potency result in [1] and in assay [4] was “inactive” each time. Also, the outcome in [2], in assay [3], in assay [5] and in [6] was inactive.
In the case of `Cc1cccc(-c2[nH]ncc2-c2ccc3ncccc3n2)n1`, the result in assay [7] was inactive.
For the molecule `COc1ccc2cc([C@H](C)C(=O)O)ccc2c1`, the Potency result in assay [1] and in assay [4] was “inactive” in each case. For the same molecule, the molecule was called inactive in assay [2], in assay [3], in assay [5] and in assay [6].
Take `CC(C)C[C@H](NC(=O)[C@H](Cc1ccccc1)NC(=O)c1cnccn1)B(O)O`: the call in assay [7] was inactive.
With `CCN(CC)CCOc1ccc(Nc2ncc3cc(-c4c(Cl)cccc4Cl)c(=O)n(C)c3n2)cc1`, the outcome in [7] was inactive.
Same read-out and setting: the same measure for `CCOC(=O)C1=C(O)C(=O)N(Cc2ccccc2)C1`: “inactive”.
Consider `O=Nc1c(-c2c(O)[nH]c3cc(Br)ccc23)[nH]c2ccccc12`, for which the molecule was called inactive in assay [7], in [2], in assay [3], in assay [5] and in assay [6]. Moreover, the Potency was 21300 nM (active) in assay [1] and 2590 nM (active) in assay [4].
Consider `COc1cc2c(N3CCN(C(=O)Nc4ccc(OC(C)C)cc4)CC3)ncnc2cc1OCCCN1CCCCC1`, for which, in [7], the molecule was called inactive.
Still for that read-out and setting: under `COc1cc(Nc2c(C#N)cnc3cc(OCCCN4CCN(C)CC4)c(OC)cc23)c(Cl)cc1Cl` stands “inactive”.
As for `O=c1ccc2ccc(O)c(O)c2o1`, the Potency entry in assay [1] and in assay [4] was “inactive” each time. The result in assay [2], in [3], in assay [5] and in [6] was inactive.
For `C[C@@H](N)C1CCC(C(=O)Nc2ccncc2)CC1` (stereo partly drawn), the outcome in assay [7], in assay [2], in [3], in [5] and in assay [6] was inactive. Further, the Potency entry in assay [1] and in [4] was “inactive” in each case.
Turning to `O=C(O)c1cccnc1Nc1cccc(C(F)(F)F)c1`, the Potency entry in [1] and in [4] was “inactive” throughout. Moreover, the result in [2], in [3], in [5] and in [6] was inactive.
On to `O=C(CCc1ccc(O)cc1)c1c(O)cc(O)cc1O`, for which the Potency in [1] is 2690 nM (active). The result in assay [2], in [3], in [5] and in [6] was inactive. For the same molecule, in [4], the Potency entry was “inactive”.
Regarding `Cc1nc(Nc2ncc(C(=O)Nc3c(C)cccc3Cl)s2)cc(N2CCN(CCO)CC2)n1`, the molecule was called inactive in [7].
On to `CN(C)CCCC1(c2ccc(F)cc2)OCc2cc(C#N)ccc21` (stereo not drawn), for which the Potency entry in [1] and in [4] was “inactive” throughout. Moreover, the call in [2], in [3], in assay [5] and in assay [6] was inactive.
Take `S=c1nc[nH]c2nc[nH]c12`: the molecule was called inactive in assay [7].
Turning to `NCCCCNCCCN`, the Potency result in assay [1] and in [4] was “inactive” throughout. Further, the molecule was called inactive in assay [2], in assay [3], in [5] and in assay [6].
In the case of `Cc1cccc(C#Cc2ccccc2)n1`, the outcome in assay [7], in assay [2], in assay [3], in assay [5] and in [6] was inactive. Also, the Potency entry in assay [1] is “inactive”. Also, the Potency in assay [4] was 2910 nM (active).
Take `OC(CN1CCN(c2cccc(Cl)c2)CC1)C(c1ccccc1)c1ccccc1` (stereo not drawn): the Potency result in assay [1] and in assay [4] was “inactive” throughout. Moreover, the result in assay [2], in assay [3], in [5] and in assay [6] was inactive.
As to `NS(=O)(=O)c1cc(C(=O)O)c(NCc2ccco2)cc1Cl`, the outcome in assay [7] and in assay [9] was inactive. Besides, in assay [8], the Potency result is “inactive”. In addition, in [10], the max response was 0.113% and -9.05%.
As for `O=c1c(O)c(-c2ccc(O)cc2O)oc2cc(O)cc(O)c12`, the Potency entry in assay [1], in [4] and in assay [8] was “inactive” throughout. The outcome in assay [2], in assay [3] and in assay [5] was inactive. For the same molecule, in [10], the max response was 6.53%.
In the case of `CC(=O)O[C@H]1C(=O)[C@@]2(C)C([C@H](OC(=O)c3ccccc3)[C@]3(O)C[C@H](OC(=O)[C@H](O)[C@@H](NC(=O)c4ccccc4)c4ccccc4)C(C)=C1C3(C)C)[C@]1(OC(C)=O)CO[C@@H]1C[C@@H]2O` (stereo partly drawn), the Potency entry in [1] and in assay [4] was “inactive” each time. Moreover, the result in assay [2], in [3], in assay [5] and in assay [6] was inactive.
`O=C(NOCC1CC1)c1ccc(F)c(F)c1Nc1ccc(I)cc1Cl`: in assay [7], the result was inactive.
On the same count and under the same terms, under `Cc1ccc(Nc2nccc(N(C)c3ccc4c(C)n(C)nc4c3)n2)cc1S(N)(=O)=O` stands “inactive”.
Turning to `CC(C)c1ccc2c(c1)c(SC(C)(C)C)c(CC(C)(C)C(=O)O)n2Cc1ccc(Cl)cc1`, the result in assay [7], in assay [2], in assay [5] and in assay [6] was inactive. Further, the Potency entry in assay [1] and in assay [4] was “inactive” throughout.
On to `Nc1ccn([C@@H]2O[C@H](CO)[C@@H](O)C2O)c(=O)n1` (stereo partly drawn), for which the Potency entry in assay [1] and in assay [4] was “inactive” in each case. In addition, the call in assay [2], in [3], in assay [5] and in assay [6] was inactive.
In the case of `CCN(CCO)CCCC(C)Nc1ccnc2cc(Cl)ccc12` (stereo not drawn), the outcome in assay [7] was inactive.
Regarding `Cc1ccc(NC(=O)c2ccc(CN3CCN(C)CC3)cc2)cc1Nc1nccc(-c2cccnc2)n1`, in [7], the molecule was called inactive.
For `Nc1nc(Cl)nc2c1ncn2[C@H]1C[C@H](O)[C@@H](CO)O1`, the outcome in assay [7] was inactive. The Potency result in [8] was “inactive”. Also, the max response in assay [10] was -12.8%.
Regarding `Oc1ccc(-c2nc(-c3ccc(F)cc3)c(-c3ccncc3)[nH]2)cc1`, the call in [7], in [2], in [5] and in [6] was inactive. Further, the Potency result in [1] and in assay [4] was “inactive” in each case.
With `CCOC(=O)C(C)Oc1cccc2c(=O)n(CC(=O)Nc3ccc4c(c3)OCCO4)ccc12` (stereo not drawn), the molecule was called inactive in assay [7], in assay [2], in [3], in assay [5] and in [6]. The Potency entry in assay [1] and in [4] was “inactive” throughout.
